# Results reported in PubChem BioAssay AID1986 (Sanford-Burnham Center for Chemical Genomics, 2009).
# Among all 290,000 compounds or so, about 890 (0.31%) were called active. Cut-off read from the data, not from the text of the source: active = inhibition mostly above about 52% (no sharp cut-off); inactive = mostly below about 76%. The entries come from a sample that favours actives as a whole.
# Assay: inhibitors of HIV fusion peptide binding, primary screen, biochemical, uHTS, fluorescence dequenching (AID 1986)
# Details: cell-free peptide binding, 30 min, stronger effect = higher value
# [1] = measured here: repeat confirmation average inhibition, at 18.6 µM
Structure (SMILES),inhibition (at 20 µM),inhibition [1] [%]
CN1CCN(c2ccc(Cl)cc2N)CC1,0.1% (inactive),–
CCCC[N+]12CCC(CC1)C(=C(c1ccccc1)c1ccccc1)C2,1.1% (inactive),–
CN1C(=O)C(=Cc2ccc(N3CCCCC3)o2)C(=O)N(C)C1=S,103% (active),52.4
Clc1cccc(N2CCNCC2)n1,0.9% (inactive),–
Cc1cc(N2CCCCC2)ccc1C=C1C(=O)N(C)C(=S)N(C)C1=O,17.8% (inactive),–
c1ccc(-c2[nH]c[n+](CC3CO3)c2-c2ccccc2)cc1 (centres undefined),12.3% (inactive),–
COc1cc(C(=S)N2CCOCC2)cc(OC)c1OC(=O)Cc1ccccc1,-1.3% (inactive),–
Cc1cccc(OCC(=O)N2CCN(Cc3ccc([N+](=O)[O-])cc3)CC2)c1,-1.3% (inactive),–
Cc1cc(N2CCCC2)ccc1C=C(C#N)C#N,80.3% (active),–
CN1CCN(c2ccc(/C=C3\C(=O)NC(=S)N(c4cccc(Br)c4)C3=O)o2)CC1,53.7% (active),–
Cc1cccc(N2C(=O)/C(=C/c3ccc(N4CCN(C)CC4)o3)C(=O)NC2=S)c1C,13.2% (inactive),–
C[C@]12CCC3C(CCC4=C/C(=N/OCC(=O)NC(CCC(=O)O)C(=O)O)CC[C@@]43C)C1CCC2O (some centres undefined),3.9% (inactive),–
CN1C(=O)C(=Cc2ccc(N3CCOCC3)o2)C(=O)N(C)C1=S,144% (inactive),–
COc1cc(OC)c(C=O)c(OC(=O)N(C)C)c1,0.7% (inactive),–
CCN1C(=O)C(=Cc2ccc(N3CCOCC3)o2)C(=O)N(CC)C1=S,136% (inactive),–
O=C(CNC(=O)c1ccc(Br)cc1)Nc1ccc(Br)cc1C(=O)c1ccccc1,1.3% (inactive),–
Cc1cc(C)cc(N2C(=O)/C(=C\c3ccc(N4CCN(C)CC4)o3)C(=O)NC2=S)c1,149% (inactive),–
CCOC(=O)N(CC)c1ccc(C(O)(C(=O)OC)C(F)(F)F)cc1 (centres undefined),1.2% (inactive),–
CCC(=O)N1CC(=O)Nc2ccc(Cl)cc2C1c1ccc(F)cc1 (centres undefined),-1.6% (inactive),–
CNc1ccc2nc3ccccc3[n+](C)c2c1,20.9% (inactive),–
N#CC(C#N)=Cc1ccc(N2CCCC2)cc1,11.8% (inactive),–
Cc1cc(C=C(C#N)C#N)ccc1N1CCCC1,40.1% (inactive),–
NCCCC(=O)OC1N=C(c2ccccc2Cl)c2cc(Br)ccc2NC1=O (centres undefined),-0.8% (inactive),–
CN1C(=O)C(=Cc2ccc(N3CCCCCC3)o2)C(=O)N(C)C1=S,149% (inactive),–
CN1C(=O)C(=Cc2ccc(N3CCOCC3)o2)C(=O)N(C)C1=O,69.4% (active),81.3
CCCCn1c(=O)c(C(=O)NCc2ccco2)c(O)c2ccccc21,4.7% (inactive),–
CC(=NCC1CCCO1)c1c(O)n(C)c(=O)n(C)c1=O (centres undefined),-2.1% (inactive),–
